A short description of assay [1]: qHTS RealTime-Glo MT Cell Viability Assay in HepG2 cells - 40 hour (AID 1224870). Further: nearly all actives have a fitted effect of over 50% in size. Further: potency means the concentration at half of the fitted maximal effect. The procedure, abridged: (§1)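 HepG2 cells mixed with RealTime-Glo MT reagents (NanoLuc plus cell-permeant prosubstrate) were seeded at 600 cells/well, incubated 5 h at 37 C/5% CO2, then pinned with compounds in DMSO; nonlytic luminescence tracked viability during 40 h treatment.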
(Quantitative high-throughput screening tests each substance at several concentrations.)

Assay [2] in a line: A CellTox Green Cytotoxicity Assay to monitor cytotoxicity in HEK293 cells - 40 hour (AID 1224871). Further: nearly all actives have a fitted effect of over 45% in size. Further: potency means the concentration at half of the fitted maximal effect. The procedure, abridged:
(§2)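 Cells (HEK293, 600/well) and dye reagent are dispensed together. After 5 h at 37 C, 23 nL compound is pinned in. Plates stay at 37 C for 40 h with fluorescence read at 0h, 8h, 16h, 24h, 32h and 40h.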

Assay [3] can be described thus: qHTS RealTime-Glo MT Cell Viability Assay in HEK293 cells - 16 hour (AID 1224872). Further: nearly all actives have a fitted effect of over 50% in size. Further: potency means the concentration at half of the fitted maximal effect. The procedure, abridged:
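Nonlytic real-time viability readout: viable cells convert prosubstrate to NanoLuc substrate, giving luminescence proportional to live cell number. HEK293, 600 cells/well, compound added after 5 h, continuous culture at 37 C.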

Assay [4] can be described thus: qHTS RealTime-Glo MT Cell Viability Assay in HepG2 cells - 8 hour (AID 1224873). Further: nearly all actives have a fitted effect of over 55% in size. The procedure, abridged:
as §1

A short description of assay [5]: A CellTox Green Cytotoxicity Assay to monitor cytotoxicity in HEK293 cells - 24 hour (AID 1224875). Further: nearly all actives have a fitted effect of over 45% in size. Further: potency means the concentration at half of the fitted maximal effect. The procedure, abridged:
as §2

Assay [6] can be described thus: A CellTox Green Cytotoxicity Assay to monitor cytotoxicity in HepG2 cells - 16 hour (AID 1224876). Further: nearly all actives have a fitted effect of over 45% in size. Further: potency means the concentration at half of the fitted maximal effect. The procedure, abridged:
(§3)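 Cells and non-lytic dye reagent are dispensed together (600 HepG2 cells/well) and incubated 5 h before DMSO compound transfer. Kinetic fluorescence is then recorded in the same wells during 40 h at 37 C.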

A short description of assay [7]: qHTS RealTime-Glo MT Cell Viability Assay in HepG2 cells - 32 hour (AID 1224877). Further: nearly all actives have a fitted effect of over 55% in size. The procedure, abridged:
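Luminescence read-out: viable HepG2 cells reduce a prosubstrate to a NanoLuc substrate, giving a signal proportional to live cell number. Reads taken at 0, 8, 16, 24, 32 and 40 h of compound exposure at 37 C.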

Assay [8] is described as follows: A CellTox Green Cytotoxicity Assay to monitor cytotoxicity in HepG2 cells - 24 hour (AID 1224878). Further: nearly all actives have a fitted effect of over 45% in size. Further: potency means the concentration at half of the fitted maximal effect. The procedure, abridged: as §3
Assay [9] can be described thus: A CellTox Green Cytotoxicity Assay to monitor cytotoxicity in HepG2 cells - 40 hour (AID 1224879). Further: nearly all actives have a fitted effect of over 40% in size. Further: potency means the concentration at half of the fitted maximal effect. The procedure, abridged:
as §3

The nature of assay [10]: qHTS RealTime-Glo MT Cell Viability Assay in HEK293 cells - 40 hour (AID 1224874). Further: nearly all actives have a fitted effect of over 50% in size. Further: potency means the concentration at half of the fitted maximal effect. Conditions: RealTime-Glo luminescence; max response: stronger effect = lower value. The procedure, abridged:
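Real-time viability in HEK293: signal arises when living cells convert a prosubstrate for NanoLuc in the medium, so luminescence tracks viable cell number. Compound (23 nL, DMSO) added 5 h post-seeding; kinetic reads at 0–40 h, 37 C.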

SMILES strings stand for the structures. “And” between values parts separate entries of the source, which are not always exact repeats. Equal values may be shown once. Inconclusive results are not listed. More than one record can exist for a structure, and the calls need not agree. The source made the active and inactive calls. The call rests on the fitted dose curve; in most records, active means well fitted curve in the direction sought with a large enough effect in the repeat runs; inconclusive means weak or mixed curves; inactive means no such curve, though single readings can be large; an effect the other way counts as inactive or inconclusive.
On the % scale 0 is the no-effect control and ±100 the full control effect.

In the case of `CCCC(=O)O[C@]1(C(=O)CO)CC[C@H]2[C@@H]3CCC4=CC(=O)CC[C@]4(C)[C@H]3[C@@H](O)C[C@@]21C`, the Potency result in assay [1], in assay [2], in [3], in assay [4], in [5] and in [6] was “inactive” in each case. Further, the Potency result in assay [7], in assay [8] and in assay [9] was “inactive” throughout.
`C[N+](C)(C)CC(O)CC(=O)[O-]` (centres undefined): the Potency result in assay [1], in assay [2], in assay [3], in assay [4], in assay [5] and in [6] was “inactive” throughout. Moreover, the Potency entry in [7], in assay [8] and in assay [9] was “inactive” throughout.
`CCOC(=O)[C@H](CCc1ccccc1)N[C@@H](C)C(=O)N1[C@H](C(=O)O)C[C@@H]2CCC[C@@H]21`: the Potency entry in assay [1], in assay [2], in assay [3], in assay [4], in assay [5] and in [6] was “inactive” throughout. In addition, the Potency entry in assay [7], in assay [8] and in [9] was “inactive” throughout.
For the compound `Cn1c(N)c(N=O)c(=O)n(C)c1=O`, the Potency result in [1], in assay [2], in assay [3], in [4], in assay [6] and in [7] was “inactive” in each case. The Potency entry in assay [8] and in assay [9] was “inactive” in each case.
Turning to `CCOC(C)(C)C`, the Potency entry in [1], in [2], in assay [3], in assay [4], in assay [5] and in assay [6] was “inactive” in each case. The Potency entry in assay [8] and in assay [9] was “inactive” each time.
On to `Nc1nc2c(ncn2COC(CO)CO)c(=O)[nH]1`, for which the Potency entry in assay [2], in assay [6], in assay [8] and in [9] was “inactive” in each case.
In the case of `O=C1CC2CC1C1CCCC21` (centres undefined), the Potency entry in [1], in assay [3], in assay [4], in assay [6], in assay [7] and in assay [9] was “inactive” each time. Besides, the max response in assay [10] was -4.86% (inactive).
Consider `C=C(C)CS(=O)(=O)O`, for which the Potency result in assay [1], in [2], in [3], in assay [4], in [5] and in [6] was “inactive” throughout. Also, in [9], the Potency entry was “inactive”.
As to `O=C(O)COc1nn(Cc2ccccc2)c2ccccc12`, the Potency entry in assay [1], in assay [2], in assay [3], in [4], in [5] and in [6] was “inactive” each time. The Potency entry in assay [7] and in assay [9] was “inactive” each time.
Consider `N=C(N)c1ccc2cc(OC(=O)c3ccc(N=C(N)N)cc3)ccc2c1`, for which the Potency result in [1], in assay [2], in assay [3], in assay [4], in assay [5] and in [6] was “inactive” throughout. The Potency entry in [7] and in assay [9] was “inactive” throughout.
With `Cc1nc2c([nH]1)c(=O)n(C)c(=O)n2Cc1ccco1`, the Potency result in [1], in assay [2], in assay [3], in assay [4], in assay [5] and in [6] was “inactive” in each case. The Potency entry in assay [8] and in [9] was “inactive” each time.
Consider `COC(C)(C)CCCC(C)CC=O` (centres undefined), for which the Potency result in [1], in assay [2], in assay [3], in assay [4], in [5] and in assay [6] was “inactive” each time. For the same compound, the Potency result in [7], in assay [8] and in assay [9] was “inactive” throughout.
Consider `CN(C)CCCN1c2ccccc2CCc2ccc(Cl)cc21`, for which the Potency in assay [1] is 43.6 µM (active); in assay [2], 49 µM (active) and 26.8 µM (active); in [3], 43.6 µM (active); in [10], 34.7 µM (active) and 21.3 µM (active); in [5] it was 49 µM (active) and 23.9 µM (active); in assay [6], 54.9 µM (active) and 21.3 µM (active). Moreover, the Potency in assay [9] is 34.7 µM (active) and 23.9 µM (active).
Regarding `CCOc1ccc(C(=O)OCCN(CC)CC)cc1`, the Potency entry in [1], in assay [2], in [3], in assay [4], in assay [6] and in [7] was “inactive” throughout. Besides, the Potency result in assay [8] and in assay [9] was “inactive” throughout.
For the compound `CC(C)(c1ccc(O)cc1)c1ccc(O)cc1`, the Potency result in assay [1], in [4], in assay [5], in assay [6], in assay [8] and in [9] was “inactive” each time. Moreover, the Potency entry in assay [2] was “inactive and 17.7 µM (active)”.
Take `CC/C=C\CCOC(C)=O`: the Potency result in [1], in [2], in [3], in [4], in assay [5] and in assay [6] was “inactive” in each case. In assay [9], the Potency result was “inactive”.
Turning to `COC(=O)c1c(Cl)c(Cl)c(C(=O)OC)c(Cl)c1Cl`, the Potency entry in [1], in assay [4] and in assay [8] was “inactive” in each case. The Potency result in assay [2] was “inactive and 38.9 µM (active)”; in assay [6] it was “inactive and 77.6 nM (active)”. In assay [10], the max response is -27.2% (inactive).
Turning to `O=C(CCCN1CCN(c2ccccn2)CC1)c1ccc(F)cc1`, the Potency result in assay [1], in [2], in [4], in assay [6], in assay [7] and in assay [9] was “inactive” in each case.
With `C[C@H]1C[C@@H](O)CC(C)(C)C1`, the Potency entry in [1], in assay [3], in assay [4], in assay [6], in assay [7] and in [8] was “inactive” throughout. Also, the Potency entry in assay [9] is “inactive”.
With `CO/N=C(/C(=O)N[C@@H]1C(=O)N2C(C(=O)OCOC(=O)C(C)(C)C)=C(C)CS[C@H]12)c1csc(N)n1`, the Potency entry in [1], in assay [2], in [3], in [4], in assay [5] and in [6] was “inactive” each time. The Potency entry in assay [7], in [8] and in [9] was “inactive” throughout.
With `CO[C@]12C[C@@H](COC(=O)c3cncc(Br)c3)CN(C)[C@@H]1Cc1cn(C)c3cccc2c13`, the Potency result in assay [1], in assay [2], in [4] and in assay [5] was “inactive” each time. Also, the max response in assay [10] is -5.48% (inactive). Also, the Potency in assay [6], in assay [8] and in [9] was 23.9 µM (active) throughout.
As for `CCCCCCCCCCCC`, the Potency entry in assay [1], in [2], in assay [3], in [4], in assay [5] and in [6] was “inactive” in each case. For the same compound, the Potency result in [7] and in assay [9] was “inactive” throughout.
As to `CC(NC(CCc1ccccc1)C(=O)O)C(=O)N1C(=O)N(C)CC1C(=O)O` (centres undefined), the Potency result in assay [1], in assay [2], in assay [3], in [4], in assay [5] and in assay [6] was “inactive” in each case. For the same compound, the Potency entry in [8] and in assay [9] was “inactive” throughout.
`CCCCCCCCS(=O)(=O)Cl`: the Potency result in assay [1], in assay [2], in assay [3], in assay [4], in [6] and in assay [8] was “inactive” throughout. The Potency entry in assay [9] is “inactive”.
With `O=c1cc(-c2ccccc2)oc2ccccc12`, the Potency result in [1], in assay [4], in [5], in assay [6], in [7] and in assay [8] was “inactive” each time. The Potency in [3] is 19.5 µM (active) and 6.88 µM (active); in assay [9] it was “inactive and 43.6 µM (active)”.
On to `CCSC(=O)N(CC(C)C)CC(C)C`, for which the Potency result in assay [1], in [2], in [3], in assay [4], in assay [5] and in assay [6] was “inactive” each time. Besides, the Potency entry in assay [7] and in assay [9] was “inactive” in each case.
With `COC(=O)C1=C(C)NC(C)=C(C(=O)OC)C1c1ccccc1[N+](=O)[O-]`, the Potency entry in [1], in [2], in assay [3], in [5], in assay [6] and in assay [8] was “inactive” throughout. Further, the Potency entry in [9] was “inactive”. Further, in assay [10], the max response was -16.8% (inactive).
In the case of `O=c1n(CCO)c(=O)n(CCO)c(=O)n1CCO`, the Potency result in assay [1], in [3], in assay [4] and in [7] was “inactive” in each case. Further, the Potency result in [2] is “inactive and 38.9 µM (active)”; in assay [6], “inactive and 38.9 µM (active)”; in [8], “inactive and 38.9 µM (active)”; in assay [9], “inactive and 43.6 µM (active)”.

Values taken from PubChem BioAssay (Tox21).
